# From PubChem BioAssay
# Unmarked numbers belong to inactive results. The rule behind the calls is not given here.
# Experiment: hESC survival regulators, cell-based (AID 493140);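 note: cells exposed to compounds for four days before counting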
# Details: human embryonic stem cell survival screen; active compounds read high
row,Structure (SMILES),survival
1,COC(=O)C1=CO[C@@H](C)[C@@H]2CN3CCc4c([nH]c5ccccc45)C3C[C@H]12 (stereo not given in full),5.92
2,C1CCN2C[C@H]3C[C@@H](CN4CCCC[C@@H]34)[C@H]2C1,10
3,CC(C)CC(=O)NC(C(=O)N[C@H](C(=O)NC(CC(C)C)[C@@H](O)CC(=O)N[C@@H](C)C(=O)NC(CC(C)C)[C@@H](O)CC(=O)O)C(C)C)C(C)C (stereo not given in full),5.42
4,Nc1nc2ncc(CNc3ccc(C(=O)N[C@H](CCC(=O)O)C(=O)O)cc3)nc2c(=O)[nH]1,11.4
5,CC(C)(O/N=C(/C(=O)N[C@@H]1C(=O)N2C(C(=O)[O-])=C(C[n+]3ccccc3)CS[C@H]12)c1csc(N)n1)C(=O)O,5.92
6,C[C@]12CCC(=O)C[C@H]1CC(=O)[C@@H]1[C@@H]2CC(=O)[C@]2(C)CCC[C@@H]12 (tested in a mixture with another compound),19.5
7,CC1Cc2ccccc2N1NC(=O)c1ccc(Cl)c(S(N)=O)c1 (stereo not given),17.1
8,CC(=O)NC(CC(=O)O)C(=O)O (stereo not given),11.8
9,O=C1O[C@H](C(O)CO)[C@H](O)C1O (stereo not given in full),4.42
10,CC[C@H]1CN2CCc3cc(OC)c(OC)cc3[C@@H]2C[C@@H]1CC1NCCc2cc(OC)c(OC)cc21 (stereo not given in full),0.25
11,Cc1c(C)c2c(c(C)c1O)CC[C@](C)(CCC[C@@H](C)CCC[C@@H](C)CCCC(C)C)O2,5.83
12,CC(=O)NC1[C@@H](O)OC(CO)[C@@H](O)[C@H]1O[C@H](C)C(=O)O (stereo not given in full),11.5
13,CC(=O)O[C@H]1C(=O)[C@@]2(C)[C@H](O)C[C@@H]3OC[C@]3(OC(C)=O)[C@@H]2[C@@H](OC(=O)c2ccccc2)[C@@]2(O)C[C@@H](OC(=O)[C@@H](O)[C@H](NC(=O)c3ccccc3)c3ccccc3)C(C)=C1C2(C)C,5
14,O=C(N[C@H](CO)[C@@H](O)c1ccc([N+](=O)[O-])cc1)C(Cl)Cl,26.4
15,Nc1c2ccccc2nc2c(O)cccc12,5.5
16,CS(=O)(=O)c1ccc(-c2nc(-c3ccc(F)cc3)c(-c3ccncc3)[nH]2)cc1,113
17,COc1cc(OC)c2c(c1Cl)O[C@]1(C2=O)C(OC)CC(=O)C[C@H]1C (stereo not given in full),13.2
18,CN=C(NC#N)NCCSCC1N=CN=C1C (stereo not given),16.7

row,Structure (SMILES),survival
1,COC1CC(O[C@@H]2[C@H](C)[C@H](OC3OC(C)CC(N(C)C)C3OC(C)=O)[C@H](C)CC3(CO3)C(=O)[C@@H](C)C(OC(C)=O)[C@H](C)[C@H](C)OC(=O)[C@@H]2C)OC(C)C1OC(C)=O (stereo not given in full),27.8
2,CCOC(=O)Oc1c(OC)cc(C(=O)OC2CC3CN4CCc5c([nH]c6cc(OC)ccc56)C4CC3C(C(=O)OC)C2OC)cc1OC (stereo not given),6.25
3,C=C1CC[C@@H](O)C/C1=C/C=C1\CCC[C@]2(C)[C@@H]([C@H](C)CCCC(C)C)CC[C@@H]12,15.8
4,CN1CCC23c4ccccc4NC1C21CCN(C)C3Nc2ccccc21,4.92
5,CN(C)CC/C=C1/c2ccccc2CSc2ccccc21,3.75
6,NCC1OC(COC[C@@H]2C(O)[C@H](OC3C(O)C(N)CC(N)C3OC3OC(CN)C(O)C(O)C3N)O[C@@H]2CO)C(N)C(O)C1O (stereo not given in full),12.3
7,O=c1[nH]c(=O)n([C@H]2CC(O)[C@@H](CO)O2)cc1I (stereo not given in full),6.25
8,CC(C)(CS)C(=O)N1CCC[C@@H]1C(=O)O,8.75
9,CC[C@H]1OC(=O)[C@H](C)[C@@H](O[C@H]2C[C@@](C)(OC)[C@@H](O)[C@H](C)O2)[C@H](C)[C@@H](O[C@H]2O[C@H](C)C[C@H](N(C)C)[C@H]2O)[C@](C)(O)C[C@@H](C)C(=O)[C@H](C)[C@@H](O)[C@]1(C)O,35.4
10,C[C@H]1[C@H](C)CC[C@]2(C(=O)O)CC[C@]3(C)C(=CCC4[C@@]5(C)CC[C@H](O)C(C)(C)[C@@H]5CC[C@]43C)[C@H]12 (stereo not given in full),11.2
11,CC[C@@H]1OC(=O)[C@H](C)[C@H](O[C@H]2C[C@@](C)(OC)[C@@H](O)[C@H](C)O2)[C@@H](C)[C@@H](O[C@@H]2O[C@H](C)C[C@H](N(C)C)[C@H]2O)C(C)(O)C[C@@H](C)[C@@H]2NC(COCCOC)OC([C@H]2C)[C@]1(C)O (stereo not given in full),4.33
12,Cc1cc2ncc(-c3ccccc3)nc2cc1C,100
13,CN1[C@@H]2CC[C@H]1CC(OC(=O)[C@@H](CO)c1ccccc1)C2 (stereo not given in full),13.1
14,C=C1CC[C@@H](O)C/C1=C/C=C1\CCC[C@]2(C)[C@@H]([C@H](C)/C=C/[C@@H](C)C(C)C)CC[C@@H]12,8.25
15,CC(C)(CO)[C@H](O)C(=O)NCCC(=O)O,19.5
16,C=CC1=C(C(=O)O)N2C(=O)[C@@H](NC(=O)/C(=N/OCC(=O)O)c3csc(N)n3)[C@H]2SC1 (stereo in doubt),5.58
17,CCOC(=O)[C@@H](CCc1ccccc1)NC(C)C(=O)N1CCC[C@@H]1C(=O)O (stereo not given in full),25.8
